Reference: the supplement of paper PMC12636033
± gives the standard deviation of the averaged measurements. Over roughly 33,000 sequences, “E-score (rank enrichment, -0.5 to 0.5)” has its median near -0.0068; the highest 2% begin near 0.24. Many of the other results were omitted from the sample, so the highest values are more common in it than they were.

tested on: muMax20 (Max(13-93) K31hArg/K57hArg, M65Nle); assay: PBM 8-mer E-score (E-score (rank enrichment, -0.5 to 0.5)); higher = stronger preferential binding
Description: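 Protein binding microarray (universal PBM chip covering all 10-mers in fixed probe flanks) with chemically synthesized human Max(13-93) bHLH-LZ analogs (not full-length Max) bearing noncanonical residues (hArg, Tha, Aib, Nle at 65) and aromatic Cys staples. Read-out per 8-mer (and its reverse complement): E-score (rank-based enrichment, -0.5 to 0.5) and Z-score of median probe intensity.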

| Sequence | PBM 8-mer E-score |
| --- | --- |
| AGGCGCGC | 0.115 ± 0.0093 |
| AATATGTG | 0.28 ± 0.094 |
| GCGCGAAC | -0.0762 ± 0.17 |
| TCAGGTAA | 0.0683 ± 0.047 |
| GACGCTCC | -0.151 ± 0.072 |
| GAAGAAAC | 0.241 ± 0.024 |
| ACTAATAG | 0.191 ± 0.025 |
| CATGCAAC | 0.327 ± 0.012 |
| CGAGATCC | -0.163 ± 0.13 |
| ATGGGCGC | -0.129 ± 0.1 |
| AGTCCTGA | -0.233 ± 0.16 |
| ACCAGAAC | 0.0216 ± 0.026 |
| ACATCATA | 0.249 ± 0.038 |
| AAAACAGG | -0.0042 ± 0.15 |
| TGGAGACA | -0.0387 ± 0.082 |
| CCGGCCGC | -0.23 ± 0.0085 |
| ACCGCTTA | -0.0621 ± 0.13 |
| CCTAGACA | -0.0468 ± 0.14 |
| ATACAACC | -0.0691 ± 0.073 |
| CTTACTAC | 0.197 ± 0.1 |
| AACCATTA | 0.269 ± 0.0088 |
| ATAGAAAT | 0.15 ± 0.089 |
| GACATGTC | -0.00641 ± 0.13 |

| Sequence | PBM 8-mer E-score |
| --- | --- |
| ACCCACCC | 0.299 ± 0.091 |
| ACCCCCAA | -0.14 ± 0.0093 |
| GACATATA | 0.0588 ± 0.11 |
| AGGGAACC | -0.237 ± 0.012 |
| ACCACATG | 0.319 ± 0.077 |
| GACGCGTA | 0.0707 ± 0.061 |
| AACCTTAT | 0.0715 ± 0.044 |
| AAGATAAC | 0.172 ± 0.07 |
| CTTGTTTA | 0.0457 ± 0.0082 |
| ATATATGC | 0.0936 ± 0.17 |
| CTACCGAA | -0.1 ± 0.022 |
| ATATTATC | 0.0756 ± 0.14 |
| ACCATTAA | 0.348 ± 0.021 |
| GCCCGCCC | 0.0169 ± 0.057 |
| CGGTTTTC | 0.00594 ± 0.054 |
| GAAACAAA | 0.236 ± 0.039 |
| CCCTTATA | 0.199 ± 0.086 |
| CATAGCAA | 0.209 ± 0.024 |
| CGGCGACC | -0.159 ± 0.097 |
| AACGTTAG | 0.091 ± 0.026 |
| TATAAACA | 0.234 ± 0.022 |
| AATGACTC | 0.152 ± 0.015 |
| AAAGATAA | 0.2372 ± 0.001 |

| Sequence | PBM 8-mer E-score |
| --- | --- |
| TAAGATTA | 0.129 ± 0.04 |
| CCATGGTA | 0.143 ± 0.12 |
| CCCGTCTC | -0.0114 ± 0.0032 |
| CGCGTTAG | -0.0996 ± 0.017 |
| ACTATAGA | 0.117 ± 0.049 |
| CAAAACAC | -0.0123 ± 0.11 |
| GCCGCCCA | -0.267 ± 0.094 |
| GTGTATTA | 0.277 ± 0.0053 |
| CCTCGTTA | -0.00353 ± 0.0057 |
| AACGTGTA | 0.2 ± 0.026 |
| CATGCAAG | 0.118 ± 0.015 |
| GCACGTGC | 0.454 ± 0.049 |
| AATATTAA | 0.304 ± 0.025 |
| CATAACAA | 0.147 ± 0.03 |
| CATCGCAA | 0.0394 ± 0.039 |
| ATTATTAC | 0.255 ± 0.028 |
| GGTTTCAA | 0.0825 ± 0.073 |
| CATGCACG | 0.183 ± 0.026 |
| CGATGCGA | -0.117 ± 0.088 |
| ATACTAAC | 0.164 ± 0.066 |
| GTAACGTA | 0.0209 ± 0.03 |
| ATGTTTGC | 0.119 ± 0.034 |
| AAAAAGCC | 0.166 ± 0.028 |

| Sequence | PBM 8-mer E-score |
| --- | --- |
| ATATACTA | 0.3084 ± 0.0014 |
| ATTGAAAA | 0.306 ± 0.03 |
| AGCACGCA | 0.00177 ± 0.16 |
| AGTGGCCC | -0.0606 ± 0.016 |
| ATAACATG | 0.199 ± 0.064 |
| TCACCGCA | -0.0327 ± 0.14 |
| GCATGTAC | 0.15 ± 0.081 |
| ATACAAGA | 0.0614 ± 0.015 |
| ACCTTGTA | 0.238 ± 0.077 |
| TCTAATAA | 0.236 ± 0.032 |
| CATATTAG | 0.121 ± 0.053 |
| GGTTTGTA | -0.00997 ± 0.022 |
| ATTTAGAC | 0.0494 ± 0.067 |
| GAACATAA | 0.123 ± 0.095 |
| TATAGTAA | 0.28 ± 0.024 |
| ATCCTACA | -0.0539 ± 0.011 |
| CTTTATTC | 0.0219 ± 0.12 |
| CGTATACA | 0.216 ± 0.049 |
| CCCAAATA | 0.176 ± 0.061 |
| CGGCGGGA | -0.2043 ± 0.0015 |
